Shown is part of a subset that was picked to be rich in hits.
Pf Dd2 growth – blocks in vitro growth of P. falciparum Dd2; P. falciparum Dd2 growth, SYBR Green, 72 h; Potency, µM (top dose mostly 28.9 µM), without a hit: top-dose activity, negative = inhibition, usual class: inhibitors; actives 4.3% (n = 120,000); active means well fitted inhibition curve with a large enough effect;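 further: plate controls were DMSO vehicle for no effect and reference drug for full effect; nearly all actives have a fitted effect of over 65% in size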
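Infected erythrocytes (Dd2, 0.3% parasitemia, 2.5% hematocrit final) are added to compound in RPMI-1640/Albumax II medium, grown 72 h at 37C in low oxygen, then lysed with saponin/Triton-X containing SYBR Green and read by fluorescence.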
Numbers without * were called inactive; i = inactive; ! = a repeat was not active; [ ] = another dose, or the depositor's remark. Potency means the concentration at half of the fitted maximal effect.

SMILES | Pf Dd2 growth
COc1cccc([C@@H]2Nc3ccc(C(=O)O)cc3[C@@H]3C=CC[C@@H]32)c1OC | 2%
O=C(Nc1cccc(F)c1)N1Cc2[nH]cnc2C[C@H]1c1nc(-c2cccc([N+](=O)[O-])c2)no1 | -4%
O=C(c1ccc2c(c1)N(Cc1ccccc1)C(=O)c1ccccc1S2(=O)=O)N1CCc2ccccc21 | 11µM*
Cc1ccc(NC(=O)c2c(C)oc3ccc(O)c(CN4CCCCCC4)c23)cc1 | 0.63µM*
N#Cc1ccc(CN2CCc3ncc(C(=O)NCCOc4ccccc4)n3CC2)cc1 | 14%[44.1 µM]
CCOC(=O)c1ccc(Nc2cc(-c3ccccc3)nc(C)n2)cc1 | -24%
CNC(=O)CCn1ncc2cc(OCc3ccccc3-c3ccc(OC)cc3C)ccc21 | 5.6µM*
O=C(c1cccc(Cl)c1)N1CCCN(c2nc3ncccc3o2)CC1 | 1%
COc1ccccc1CNC(=O)[C@H]1CCC[C@H]1NC(=O)c1ccncc1 | 14%
CCn1ncc(N2CCCC(CC(=O)Nc3ccc(Cl)cc3)C2)cc1=O (configuration not stated) | -16%
COCc1noc([C@@H]2CN(Cc3ccccc3F)C[C@H]2COC)n1 | 22%
CS(=O)(=O)N1C[C@@H]2C[C@H]1C(=O)N(Cc1ccc(OC(F)(F)F)cc1)c1ccccc1O2 | -21%
COc1ccccc1N1CCN(C(=O)Cn2c(=O)nc(-c3ccccc3)c3ccccc32)CC1 | 11µM*
O=c1[nH]c(C2CCCN(Cc3ccsc3)C2)nn1-c1ccccc1 (configuration not stated) | i
O=C(NCCc1ccccc1)c1ccc(CSc2nc3ccncc3n2Cc2cccc(F)c2)cc1 | 4.5µM*
COc1ccc(C(=O)N[C@@H]2CCC[C@@H]2C(=O)NC2CCN(Cc3ccccc3)CC2)cn1 | -18%
COc1ccc(CN2CCNc3cnc(Nc4ccccc4)cc3C2)cc1 | i
O=C(c1ccc(F)c(F)c1)N1CCC(n2cnnc2C2CC2)CC1 | -2%
COc1ccc(-c2cc(C[C@H]3CNCC[C@H]3CC(=O)N3CCN(C)CC3)no2)cc1 | -19%[44.1 µM]
COc1ccc(CN2CCC3(CC2)CC(c2cccnc2)=NO3)cc1 | -19%
COc1ccc(C(=O)N2CCC3(CC2)C(=NC2CCCCC2)NC(=O)N3c2cccnc2)cc1 | 8%
CCC[C@@H]1CN(C(=O)c2ccc(-c3ccc(C)o3)cc2)C[C@H]1NC(C)=O | -1%
CCCCc1cc(C[C@@H]2C[C@H](NC(C)=O)C2(C)C)no1 | i
COC(=O)c1ccc(CN2C(=O)[C@@H]3C[C@@H](O)CN3C3(CN(CC(C)(C)C)C3)C2=O)cc1 | -12%[44.1 µM]
Cc1ccc(N2CCC(NC(=O)c3ccc(C)cc3C)C2=O)cc1 (configuration not stated) | -16%
SMILES | Pf Dd2 growth
COc1ccc(CNC(=O)c2cc3c(n2C)CCN(Cc2ccccc2)C3)cc1OC | -26%
COc1ccc(-c2ccc(COc3ccc4c(cnn4CCC(=O)O)c3)cc2)c(Cl)c1 | i
Cc1ccc(C(=O)NC2CCN(c3cc(C(F)(F)F)ncn3)CC2)s1 | -18%
COc1ccc(C(=O)N2CCN(c3cc(-c4ccc(F)cc4)[nH]n3)CC2)cc1OC | i
CCNC(=O)[C@@H]1C[C@H](NC(=O)c2cccc(Cl)c2)CN1C1CCOCC1 | -9%
CCOc1ccccc1NC(=O)N1CCCn2nc(C)cc21 | i[5.79 µM]
Cc1nn(CC(=O)NCc2cc(F)ccc2F)c(=O)c2nc(C(C)C)sc12 | i
Cc1cc2nc(N(Cc3cccnc3)C(=O)c3ccc(Cl)s3)sc2cc1C | 45%
O=C(C1CCc2nnc(-c3ccc(Cl)cc3Cl)n21)N1CCN(c2ncccn2)CC1 (configuration not stated) | 5%
COc1cc(NC(=O)c2cc3c(N4CCSCC4)nc(C)cn3n2)cc(OC)c1OC | i
Cc1ccccc1S(=O)(=O)N1C[C@@H](Oc2cccnc2)C[C@@H]1C(=O)N1CCOCC1 | -9%
COc1cccc(NCc2nnc3n2CCCCC3)c1 | 43%
Cc1ccc(-n2nc3c(N4CCC(C(=O)N5CCC(C)CC5)CC4)nnc(C)c3c2C)cc1 | 0%
Cc1ccc(C(=O)N2CCn3c(nn(-c4ccc(Cl)cc4)c3=O)C2)cc1 | 11%
CN(c1ccccc1)c1ccc2c(n1)CN(Cc1ccccc1)C(=O)CO2 | i
Cc1cccc(C(=O)N2CCc3cc(CNC(=O)c4ccco4)ccc32)c1 | 4%
CCOc1ccccc1NS(=O)(=O)c1c(-c2ccc(C)cc2)csc1C(=O)OC | 10µM*
COc1cccc(-c2ccc(CN3CCCC(c4nc5ccc(C)cc5c(=O)[nH]4)C3)cc2)c1 (configuration not stated) | 7.9µM*!
O=C(c1cccc(Cl)c1)N1CCN(CCc2ccccn2)CC1 | 55%
CCc1cc(N2CCOCC(O)(CN3CCCC3)C2)nc(N2CCCC2)n1 (configuration not stated) | 5.6µM*
CNC(=O)N1C[C@@H](CN(C)C)[C@H](NS(=O)(=O)c2cc(F)ccc2C)C1 | -9%
COc1cccc(CN2CCCCCNC(=O)[C@@H]3CCC[C@@H]32)c1OC | -32%
Cn1cccc1C(=O)NC1CCc2nnc(C3CC3)n2CC1 (configuration not stated) | 13%
O=C(COc1ccccc1Cl)Nc1ccc2nc(SCC(=O)N3CCOCC3)sc2c1 | -4%
COc1ccc(-c2cc3ccc(O)c(CN4CCCC(C)C4)c3oc2=O)cc1 (configuration not stated) | 1µM*
SMILES | Pf Dd2 growth
O=C(Cn1cccc1-c1nc(-c2ccc3c(c2)OCO3)no1)NCc1ccc(F)cc1F | 12%
Cc1cc(C(=O)N2C[C@@H](CO)[C@H](c3nc(C4CC4)no3)C2)c(C)o1 | i
NCC(=O)N1Cc2ccccc2CC2(CCN(CC3CCOCC3)C2)C1 (configuration not stated) | 8.9µM*
O=C1NC2(CCN(CC3CCCCC3)CC2)COc2ccccc21 | 10µM*
CN(C)c1ccc(C(=O)N2CC[C@@H](CC(=O)O)[C@@H](CCN3CCCCC3)C2)cc1 | i
CCOc1ccc(NCc2cccn2-c2nnc(N3CCC(C(=O)NCCc4ccc(OC)c(OC)c4)CC3)s2)cc1 | 7.1µM*
O=C(Nc1ccc(F)cc1)c1cccn2cncc12 | 16µM*
COC[C@@]12CC[C@@H](N3CCOCC3)C[C@H]1CCN(c1nccc(N)n1)C2 | 7%
CCN(CC)C(=O)CC[C@@H]1CNC(=O)[C@@H]2C[C@H](NCc3cccs3)CN12 | 17%[44.1 µM]
CC1CCN(c2nc3c(S(=O)(=O)c4ccc(Cl)cc4)nnn3c3ccsc23)CC1 | 22%
OCCC1CN(Cc2cnn(-c3ccccc3)c2)CCN1Cc1cccs1 (configuration not stated) | i
O=C(O)C[C@@H]1CCN(C(=O)NC2CCCCC2)C[C@@H]1CCN1C[C@@H]2C[C@H](C1)c1cccc(=O)n1C2 | 18%
Cc1cnc(CC2CCN(C(=O)C3CCOC3)CC2)n1Cc1ccc(F)cc1 (configuration not stated) | -3%
O=C(NCC1CCCCC1)c1ccc2c(c1)N(S(=O)(=O)c1ccccc1)CC2 | 4.5µM*
CNC(=O)[C@@H]1CN(C(=O)C2(c3ccccc3)CC2)C[C@H]1c1n[nH]c(C)n1 | 0%

Bioassay records: PubChem BioAssay, National Center for Advancing Translational Sciences (NCATS)
